Test results: PubChem BioAssay (NCATS)
Inconclusive results are not listed. Activity calls are given as the source filed them. Unless noted, calls follow the shape of the dose curve; as a rule, active = well fitted curve in the direction sought with a large enough effect; inconclusive = small, poorly fitted or top-dose-only effect, or another doubt; inactive = no such curve, though single readings can be large; an effect the other way counts as inactive or inconclusive.

Assays:
[1] = target: Cytochrome P450 1A2 (Homo sapiens) (UniProt P05177); experiment: p450-cyp1a2 (AID 410; calls by dose curve;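 also: -100% = full effect of reference inhibitor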)
Chain of Cytochrome P450 1A2 (Homo sapiens) (P05177 whole entry, looked up): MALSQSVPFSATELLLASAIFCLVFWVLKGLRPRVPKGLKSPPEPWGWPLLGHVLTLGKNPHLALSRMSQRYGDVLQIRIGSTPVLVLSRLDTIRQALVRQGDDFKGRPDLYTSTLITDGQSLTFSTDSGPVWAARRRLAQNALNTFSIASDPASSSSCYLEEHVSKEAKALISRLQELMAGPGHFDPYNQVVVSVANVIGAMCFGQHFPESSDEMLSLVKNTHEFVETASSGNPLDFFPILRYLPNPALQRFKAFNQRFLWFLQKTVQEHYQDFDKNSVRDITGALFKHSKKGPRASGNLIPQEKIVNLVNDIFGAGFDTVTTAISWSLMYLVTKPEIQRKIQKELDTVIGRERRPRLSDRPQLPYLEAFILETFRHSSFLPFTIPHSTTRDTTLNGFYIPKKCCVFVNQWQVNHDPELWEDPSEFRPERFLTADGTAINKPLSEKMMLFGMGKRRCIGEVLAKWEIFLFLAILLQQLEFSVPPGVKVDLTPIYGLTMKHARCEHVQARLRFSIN
Summary of the method: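 O-Demethylation of luciferin 6' methyl ether by human CYP1A2 is monitored as luciferase luminescence. Substrate sits at Km (100uM); enzyme is 20nM. Values are scaled to 57 uM furafylline as maximal inhibition.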

[2] = NFAT Signaling Pathway (AID 444; active = well fitted curve in either direction with a large enough effect, not every such curve was filed as active;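 also: carbachol stimulus at about its EC50 of 1 µM final; % is scaled to controls: 0 for no effect and ±100 for the full control effect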); details: Jurkat NFAT-bla M1, carbachol, beta-lactamase ratio, 5 h; at 38 µM (top of the series)
Summary of the method: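 Jurkat cells carrying an NFAT-driven β-lactamase reporter and co-transfected muscarinic M1 receptor were treated with compound plus carbachol (1 uM final, an EC50 level) for 5 h at 37 °C. CCF4 loading followed for 1 h at RT; 460/530 nm ratio gave %activity.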

[3] = Stat Signaling Pathway (AID 446; active = well fitted curve in either direction with a large enough effect, not every such curve was filed as active;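 also: ME-180 cervical cancer cells given 40 pM IL-6 alongside compound; SIE-controlled beta-lactamase reporter measured as 460/530 nm FRET emission ratio; % is scaled to controls: 0 for no effect and ±100 for the full control effect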)
Summary of the method: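 Compound effects on IL-6-induced STAT reporter activity were measured in ME-180 cells. After overnight culture, cells were co-treated with 40 pM IL-6 for 5 hrs before beta-lactamase substrate loading at room temperature.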

[4] = target: Glucocorticoid receptor (Homo sapiens) (UniProt P04150); experiment: GR-GFP Redistribution (AID 450;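 active = compounds whose dose series gives a full or clear partial fitted curve of increased nuclear translocation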; also: potency is read from the fitted curve at half-maximal effect); details: U2OS GR-GFP nuclear translocation, laser cytometry, 2 h
Chain of Glucocorticoid receptor (Homo sapiens) (P04150 whole entry, looked up, the tested form may be a part): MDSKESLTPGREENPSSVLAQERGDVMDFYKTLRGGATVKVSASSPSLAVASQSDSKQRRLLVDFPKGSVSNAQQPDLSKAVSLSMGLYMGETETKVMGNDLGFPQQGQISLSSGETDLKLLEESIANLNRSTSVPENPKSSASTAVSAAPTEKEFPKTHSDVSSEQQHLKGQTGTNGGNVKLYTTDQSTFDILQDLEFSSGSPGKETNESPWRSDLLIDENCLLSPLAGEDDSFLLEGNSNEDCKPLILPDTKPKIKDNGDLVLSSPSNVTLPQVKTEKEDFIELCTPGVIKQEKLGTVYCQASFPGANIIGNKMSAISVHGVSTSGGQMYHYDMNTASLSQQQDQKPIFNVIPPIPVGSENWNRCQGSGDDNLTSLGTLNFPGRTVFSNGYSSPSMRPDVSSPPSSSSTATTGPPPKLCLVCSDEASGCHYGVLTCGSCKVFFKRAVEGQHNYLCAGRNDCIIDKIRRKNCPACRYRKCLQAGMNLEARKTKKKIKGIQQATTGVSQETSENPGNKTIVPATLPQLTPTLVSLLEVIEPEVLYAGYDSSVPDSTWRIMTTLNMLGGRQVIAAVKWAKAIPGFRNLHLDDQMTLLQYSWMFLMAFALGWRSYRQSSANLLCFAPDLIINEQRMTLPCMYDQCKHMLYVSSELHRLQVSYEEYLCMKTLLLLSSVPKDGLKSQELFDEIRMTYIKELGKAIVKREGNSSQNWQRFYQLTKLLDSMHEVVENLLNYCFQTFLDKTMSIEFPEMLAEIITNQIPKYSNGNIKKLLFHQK

[5] = target: Glucocorticoid receptor (Homo sapiens) (UniProt P04150); experiment: GR-EFC Redistribution (AID 451; calls by dose curve; also: potency is read from the fitted curve at half-maximal effect); details: CHO-K1 GR-EFC translocation, beta-gal luminescence, 2 h
Summary of the method: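 CHO-K1 cells stably expressing nuclear-localized β-gal enzyme acceptor and GR fused C-terminally to the enzyme donor fragment; ligand-driven nuclear translocation restores β-gal by complementation. Compounds titrated up to 46 uM final, 2 h at 37 °C; luminescence read.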

[6] = target: Mitogen-activated protein kinase 10 (Mus musculus) (UniProt Q61831); experiment: JNK3 AlphaScreen Assay (AID 530; active = well fitted curve in either direction with a large enough effect, not every such curve was filed as active;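 also: kinase came from lysate of stimulated human HepG2 cells; signal reports phosphorylation of biotinylated GST-cJun 1-79 at Ser73 with 10 µM ATP; % is scaled to controls: 0 for no effect and ±100 for the full control effect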)
Summary of the method: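 Phosphorylation of biotinylated GST-cJun(1-79) at Ser73 is measured by AlphaScreen proximity luminescence. Enzyme is JNK3 in HepG2 lysates activated with interleukin-1beta and tumor necrosis factor alpha; ATP is 10 uM final.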

[7] = target: 3',5'-cyclic-AMP phosphodiesterase 4B (Homo sapiens) (UniProt Q07343); experiment: qHTS Assay for Inhibitors of PDE-IV (AID 607; active = well fitted activation curve with a large enough effect in the main read-out, with a control signal flat, not every such curve was filed as active; also: % of control where 0% means no effect)
Chain of 3',5'-cyclic-AMP phosphodiesterase 4B (Homo sapiens) (Q07343 whole entry, looked up): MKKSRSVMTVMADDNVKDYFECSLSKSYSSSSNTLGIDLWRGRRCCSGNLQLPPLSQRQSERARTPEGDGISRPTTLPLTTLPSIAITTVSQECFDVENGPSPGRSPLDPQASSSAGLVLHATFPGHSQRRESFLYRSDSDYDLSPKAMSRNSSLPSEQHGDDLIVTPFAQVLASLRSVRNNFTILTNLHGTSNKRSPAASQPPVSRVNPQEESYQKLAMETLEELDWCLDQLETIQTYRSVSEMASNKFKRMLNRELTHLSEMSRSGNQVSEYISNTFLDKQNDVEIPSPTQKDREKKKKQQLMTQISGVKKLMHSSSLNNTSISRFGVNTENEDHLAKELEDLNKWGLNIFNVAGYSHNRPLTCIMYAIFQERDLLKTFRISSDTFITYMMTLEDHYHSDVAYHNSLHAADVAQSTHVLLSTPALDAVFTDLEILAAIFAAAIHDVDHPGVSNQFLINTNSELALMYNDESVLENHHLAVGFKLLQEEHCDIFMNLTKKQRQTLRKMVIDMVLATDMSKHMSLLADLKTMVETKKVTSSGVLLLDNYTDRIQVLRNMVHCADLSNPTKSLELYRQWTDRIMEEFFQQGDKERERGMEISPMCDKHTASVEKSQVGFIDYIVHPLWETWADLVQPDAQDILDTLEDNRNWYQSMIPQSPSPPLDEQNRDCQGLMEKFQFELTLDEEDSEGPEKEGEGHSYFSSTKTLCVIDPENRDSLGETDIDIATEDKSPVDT
Summary of the method: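 ACTOne HEK293 cells carry a modified cAMP-gated CNG channel and express endogenous PDE4; plated 1000 cells/well, compounds up to 22.9 uM final. Membrane-potential dye fluorescence (ex 535/em 590) was read; parental cells received 10 uM forskolin + 100 uM RO 20-1724.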

[8] = target: Guanine nucleotide-binding protein G(i) subunit alpha-1 (Homo sapiens) (UniProt P63096); experiment: qHTS Assay for Inhibitors of RGS12 GoLoco Motif Activity (Green Fluorophore) (AID 879);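 also: 0% = labeled peptide with Gαi1 and full inhibition = labeled peptide alone without protein; negative values mean loss of peptide binding seen as reduced polarization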
Chain of Guanine nucleotide-binding protein G(i) subunit alpha-1 (Homo sapiens) (P63096 whole entry, looked up): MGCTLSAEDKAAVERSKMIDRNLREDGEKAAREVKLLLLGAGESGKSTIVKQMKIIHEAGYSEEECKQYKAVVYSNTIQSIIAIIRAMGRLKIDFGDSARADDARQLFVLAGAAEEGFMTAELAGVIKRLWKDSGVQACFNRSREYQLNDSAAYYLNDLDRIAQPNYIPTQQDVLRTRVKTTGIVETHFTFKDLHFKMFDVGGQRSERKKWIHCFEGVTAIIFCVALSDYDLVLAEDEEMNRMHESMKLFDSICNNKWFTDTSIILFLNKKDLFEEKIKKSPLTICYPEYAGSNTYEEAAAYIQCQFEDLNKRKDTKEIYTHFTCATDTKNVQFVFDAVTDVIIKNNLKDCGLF
Summary of the method: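 A drop in FITC polarization marked displacement of the FITC-tagged RGS12 GoLoco peptide (10 nM) from Gαi1 (50 nM). Compounds were incubated 10 min at room temperature in Tris pH 7.5 buffer containing 150 mM NaCl, 0.1 mM GDP and 0.05% NP40; unlabeled peptide titration served as control.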

[9] = qHTS Assay for Identification of Small Molecule Antagonists for NFkB Signaling Pathway (AID 895; active = well fitted inhibition curve with a large enough effect in the signal ratio, with a control signal flat, not every such curve was filed as active; the % refers to the signal ratio; also: % is scaled to controls: 0 for no effect and ±100 for the full control effect)
Summary of the method: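 NFkB-bla ME-180 cervical carcinoma cells with beta-lactamase reporter under NFkB response element; compounds added, then TNF alpha at 10 pM final (EC50), 5 h at 37 C. LiveBLAzer substrate 2 h, room temperature; emission 460/530 nm at 405 nm excitation.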

[10] = qHTS Assay for Identification of Small Molecule Agonists for Hypoxia Response Element Signaling Pathway (AID 914; active = well fitted activation curve with a large enough effect in the signal ratio, with a control signal flat, not every such curve was filed as active; the % refers to the signal ratio; also: % of control where 0% means no effect); details: ME-180 (cervical carcinoma) HRE-bla reporter, beta-lactamase ratio, CoCl2, 17 h; activation: stronger effect = higher value
Summary of the method: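 Cells were plated overnight, pin-dosed with compound in a titration series, co-stimulated with EC50 CoCl2 and incubated 17 hours at 37 degrees Celsius. CCF4 substrate was then loaded, and AC50 values came from the 460nm/530nm ratio.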

[11] = target: Muscarinic acetylcholine receptor M1 (Rattus norvegicus) (UniProt P08482); experiment: qHTS Assay for Antagonists of Acetylcholine Muscarinic M1 Receptor: Kinetic Measurement of Intracellular Calcium Response (AID 943);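 also: Fluo-4 calcium signal as peak divided by basal fluorescence over 4 min; nearly all actives have a fitted effect of over 75% in size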
Chain of Muscarinic acetylcholine receptor M1 (Rattus norvegicus) (P08482 whole entry, looked up): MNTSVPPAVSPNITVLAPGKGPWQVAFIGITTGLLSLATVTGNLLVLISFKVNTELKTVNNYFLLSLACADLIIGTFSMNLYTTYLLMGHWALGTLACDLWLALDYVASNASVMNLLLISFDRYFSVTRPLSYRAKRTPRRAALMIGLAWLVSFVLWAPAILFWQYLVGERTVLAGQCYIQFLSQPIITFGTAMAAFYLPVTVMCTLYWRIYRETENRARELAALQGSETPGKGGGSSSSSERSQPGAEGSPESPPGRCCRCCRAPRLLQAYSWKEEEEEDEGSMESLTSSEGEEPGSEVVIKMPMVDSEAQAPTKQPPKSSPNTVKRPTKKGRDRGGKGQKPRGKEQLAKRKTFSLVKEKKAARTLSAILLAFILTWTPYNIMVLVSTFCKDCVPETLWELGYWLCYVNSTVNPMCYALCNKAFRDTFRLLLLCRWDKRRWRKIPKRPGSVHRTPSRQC
Summary of the method: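 Antagonism is measured as inhibition of the carbachol-evoked calcium rise in CHO cells transfected with rat M1. Cells are dye-loaded, exposed to compound for 10 min, then stimulated with 100 nM carbachol (EC80).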

[12] = target: Pyruvate kinase (Leishmania mexicana) (UniProt Q27686); experiment: qHTS Validation Assay for Inhibitors of Leishmania Mexicana Pyruvate Kinase (AID 945);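 also: 0% = DMSO only neutral control wells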
Chain of Pyruvate kinase (Leishmania mexicana) (Q27686 2-499 E452W): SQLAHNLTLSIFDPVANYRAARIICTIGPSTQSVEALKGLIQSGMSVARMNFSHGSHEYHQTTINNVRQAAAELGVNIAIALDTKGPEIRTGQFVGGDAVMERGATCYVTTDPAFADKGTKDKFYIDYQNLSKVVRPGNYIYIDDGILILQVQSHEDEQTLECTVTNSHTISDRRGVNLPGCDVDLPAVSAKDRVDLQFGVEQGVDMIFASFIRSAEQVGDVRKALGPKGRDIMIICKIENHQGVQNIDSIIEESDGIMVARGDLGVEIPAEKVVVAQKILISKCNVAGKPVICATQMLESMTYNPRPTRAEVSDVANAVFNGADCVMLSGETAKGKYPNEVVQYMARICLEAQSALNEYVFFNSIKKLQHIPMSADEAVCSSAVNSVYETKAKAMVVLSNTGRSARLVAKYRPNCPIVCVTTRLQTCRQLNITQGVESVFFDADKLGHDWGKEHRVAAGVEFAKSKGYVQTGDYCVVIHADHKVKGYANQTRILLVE
Summary of the method: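 The enzyme is a highly purified E451W mutant of LmPYK used at 0.2 nM. It converts 0.5 mM PEP and 0.1 mM ADP over 1 h at room temperature; product ATP is quantified by luciferase luminescence relative to DMSO controls.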

[13] = target: Pyruvate kinase PKM (Homo sapiens) (UniProt P14618); experiment: qHTS Assay for Activators of Human Muscle Pyruvate Kinase (AID 954; active = well fitted curve in the direction sought with a large enough effect, not every such curve was filed as active;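 also: 0% = uninhibited enzyme and -100% = no enzyme or full thiadiazolimine inhibition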)
Chain of Pyruvate kinase PKM (Homo sapiens) (P14618 whole entry, looked up): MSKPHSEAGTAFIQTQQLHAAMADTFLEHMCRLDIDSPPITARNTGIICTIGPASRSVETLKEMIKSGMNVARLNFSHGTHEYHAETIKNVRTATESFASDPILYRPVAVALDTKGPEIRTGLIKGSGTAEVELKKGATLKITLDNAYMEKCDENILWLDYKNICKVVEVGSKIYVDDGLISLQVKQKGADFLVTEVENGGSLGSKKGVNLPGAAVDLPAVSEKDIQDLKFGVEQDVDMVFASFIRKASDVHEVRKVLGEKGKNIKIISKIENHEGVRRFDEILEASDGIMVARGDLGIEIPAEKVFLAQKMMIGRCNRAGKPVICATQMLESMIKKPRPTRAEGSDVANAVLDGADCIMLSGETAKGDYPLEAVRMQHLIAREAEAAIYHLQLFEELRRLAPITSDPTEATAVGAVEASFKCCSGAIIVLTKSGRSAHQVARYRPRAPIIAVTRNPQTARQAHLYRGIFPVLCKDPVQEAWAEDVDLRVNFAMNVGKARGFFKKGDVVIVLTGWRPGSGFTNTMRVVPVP
Summary of the method: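 A coupled luminescent readout tracked ATP made from ADP by purified PKM2. Final conditions included 0.1 nM enzyme, PEP and ADP at 0.5 and 0.1 mM, pH 7.2 imidazole buffer with BSA, and a one-hour room-temperature reaction.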

[14] = target: Alpha-galactosidase (Coffea arabica) (UniProt Q42656); experiment: Counterscreen for Glucocerebrosidase Inhibitors: qHTS Assay for Coffee Bean alpha-Galactosidase at pH 4.5 (AID 957);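 also: plate controls were enzyme alone for no effect and no enzyme for full effect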
Chain of Alpha-galactosidase (Coffea arabica) (Q42656 whole entry, looked up): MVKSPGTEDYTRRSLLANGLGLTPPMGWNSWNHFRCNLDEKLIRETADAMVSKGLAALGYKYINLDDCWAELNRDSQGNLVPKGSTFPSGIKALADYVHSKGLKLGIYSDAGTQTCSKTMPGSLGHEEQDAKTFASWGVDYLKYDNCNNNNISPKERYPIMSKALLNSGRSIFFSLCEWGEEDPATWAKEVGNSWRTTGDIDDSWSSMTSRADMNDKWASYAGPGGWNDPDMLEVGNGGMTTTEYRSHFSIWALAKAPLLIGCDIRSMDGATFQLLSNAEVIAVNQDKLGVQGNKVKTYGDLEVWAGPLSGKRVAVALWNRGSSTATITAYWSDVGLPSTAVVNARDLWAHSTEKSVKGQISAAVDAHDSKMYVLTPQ
Summary of the method: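 Enzyme is added first (2 nM final), then compounds titrated from 0.7 nM to 77 uM, then 80 uM 4-methylumbelliferyl alpha-D-galactopyranoside; after 20 min at room temperature a pH 10 NaOH/glycine stop precedes fluorescence reading at 365/440 nm.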

[15] = target: Alpha-galactosidase A (Homo sapiens) (UniProt P06280); experiment: Counterscreen for Glucocerebrosidase Inhibitors: qHTS Assay for Human alpha-Galactosidase at pH 4.5 (AID 992); also: 0% is about no effect
Chain of Alpha-galactosidase A (Homo sapiens) (P06280 whole entry, looked up): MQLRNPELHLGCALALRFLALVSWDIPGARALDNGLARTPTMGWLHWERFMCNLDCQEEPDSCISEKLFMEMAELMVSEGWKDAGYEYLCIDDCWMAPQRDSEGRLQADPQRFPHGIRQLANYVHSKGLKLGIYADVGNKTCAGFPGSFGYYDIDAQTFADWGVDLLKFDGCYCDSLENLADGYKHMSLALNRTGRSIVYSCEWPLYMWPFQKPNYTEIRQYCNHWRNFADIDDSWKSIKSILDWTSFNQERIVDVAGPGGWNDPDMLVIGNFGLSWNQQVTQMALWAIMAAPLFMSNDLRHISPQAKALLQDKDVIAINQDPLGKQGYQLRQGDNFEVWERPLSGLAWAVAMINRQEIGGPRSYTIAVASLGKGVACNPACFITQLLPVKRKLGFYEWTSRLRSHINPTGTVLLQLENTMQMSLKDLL
Summary of the method: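 Citrate buffer pH 4.5, Tween-20 0.005%. Enzyme 2 nM, substrate 80 uM, 20 min RT. Stop pH 10. Fluorescence Ex 365/Em 440. AC50 by Hill fit.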

[16] = target: alpha-glucosidase (Oryza sativa, rice) (UniProt Q653V4); experiment: Counterscreen for Glucocerebrosidase Inhibitors: qHTS Assay for Rice alpha-Glucosidase at pH 5.0 (AID 997);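 also: 0% = full activity with enzyme and -100% = basal without enzyme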
Summary of the method: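 Endpoint fluorogenic assay at pH 5.0: compounds (0.7 nM to 77 uM) titrated against 4 nM rice enzyme and 400 uM 4-MU-alpha-glucoside for 20 min at room temperature; NaOH/glycine stop, read ex 365/em 440 nm, Hill-fitted AC50.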

[17] = target: Alpha-galactosidase (Coffea arabica) (UniProt Q42656); experiment: Counterscreen for Glucocerebrosidase Inhibitors: qHTS Assay for Coffee Bean alpha-Galactosidase at pH 5.9 (AID 998);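 also: plate controls were uninhibited enzyme for no effect and no-enzyme basal signal for full effect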
Summary of the method: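 In 50 mM citric acid pH 5.9 with 0.005% Tween-20, coffee bean enzyme hydrolyses 80 uM 4-MU alpha-D-galactopyranoside over 20 min at RT. Activity is normalized to controls; AC50 comes from Hill-modelled concentration-response data.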

[18] = qHTS Assay for Lipid Storage Modulators (AID 1519; calls by dose curve); details: Drosophila S3 cells, BODIPY lipid droplet/cell ratio, laser cytometry, cells loaded with oleic acid
Summary of the method: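 Cells seeded at 5,000 per well were treated with compounds over a concentration series and loaded with oleic acid (400 uM, as added). Lipid droplet fluorescence (488 nm excitation, 500-530 nm channel) was read by laser-scanning cytometry and normalized to 20 uM Triacsin C.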

CP(=O)(O)CCCN
3.46%: max response ([18]; measured here: cell count channel max response)
4.47%: max response ([18]; measured here: lipid channel max response)
inactive: Potency [1] | activity change, negative = inhibition [2] 0.206% | outcome [3] | Potency [4] > 46 µM | Potency [5] > 46 µM | outcome [6] | Potency [7] | outcome [8] | Potency [9] | activation [10] 7.54% | Potency [11] | outcome [12] | outcome [13] | outcome [14] | outcome [15] | outcome [16] | outcome [17] | activity change, negative = inhibition ([18]; at 57.5 µM (top of the series)) -0.195%
